Experimental data reported in PubChem BioAssay AID1458 (National Center for Advancing Translational Sciences (NCATS), 2008).
Hit rate of the full screen: of about 210,000 compounds, about 5,900 (2.8%) were called active. Roughly 5% stayed inconclusive and do not appear here. The list comes from a sample in which actives are over-represented; it also holds similar structures and randomly drawn compounds. A number with no mark means an inactive call. Calls follow the shape of the dose curve; as a rule, active = well fitted activation curve with a large enough effect; inconclusive = small, poorly fitted or top-dose-only effect; inactive = no such curve, though single readings can be large or run the other way.

assay: qHTS Assay for Enhancers of SMN2 Splice Variant Expression; conditions: HEK293 SMN2-luciferase splicing reporter, luminescence, 30-36 h; series mostly up to 46.1 µM; activity change, positive = activation: at the top concentration; also: nearly all actives have a fitted effect of over 55% in size; as to activity change, positive = activation: % of control where 0% means no effect
Summary of the method: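 qHTS luciferase splicing reporter: luminescence rises when SMN2 exon 7 is included in transfected HEK293 cells. Compound exposure lasted 30-36 h at 37C, with 4.5 mM final sodium butyrate as control, followed by a ONE-Glo read.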
Potency is read from the fitted curve at half-maximal effect.

Row | SMILES | activity change, positive = activation | Potency
1 | O=C(CSc1nnc(CNC(=O)c2ccccc2)n1-c1ccc(F)cc1)Nc1ccccc1F | -1.11% | –
2 | Cc1cccc(OCC(O)Cn2c(=N)n(CCN3CCOCC3)c3ccccc32)c1 (stereo not given) | -2.16% | –
3 | CCC(=O)NC(=S)Nc1ccc(NC(=O)c2ccco2)c(Cl)c1 | -1.02% | –
4 | CCCc1cc(=O)n2[nH]c(NCc3ccc(CC)cc3)nc2n1 | 5.2% | –
5 | CCC(C(=O)Nc1cccc(Cl)c1C)n1nc(-c2ccc(C)cc2)ccc1=O (stereo not given) | -3.41% | –
6 | COc1ccc(NC(=O)C2CCCN(S(=O)(=O)c3c(C)[nH]c(=O)[nH]c3=O)C2)c(OC)c1 (stereo not given) | 7.41% | –
7 | CCc1nn(CC(=O)N2CCN(c3ccc(Cl)cc3)CC2)c(=O)c2cc3occc3n12 | -8.33% | –
8 | CCC1CCCCN1Cc1c(O)ccc2c(=O)c(Oc3ccccc3Cl)c(C(F)(F)F)oc12 (stereo not given) | -6.73% | –
9 | N#C/C(=C\c1ccccc1F)c1nc2ccccc2c(=O)[nH]1 | -1.96% | –
10 | CC(=O)c1sc(N2C(=O)c3oc4ccccc4c(=O)c3C2c2ccc(C)cc2)nc1C (stereo not given) | -8.25% | –
11 | COc1ccc(Cl)cc1NC(=O)Cn1c(=O)c2ccccc2n2nncc12 | -15.1% | –
12 | COc1ccc(C(=O)CSc2nnc(COc3ccccc3)n2Cc2ccco2)cc1 | -25.5% | –
13 | CCSc1ncc(Cl)c(C(=O)Nc2c(C(=O)c3ccccc3)oc3ccccc23)n1 | 4.69% | –
14 | O=C(Nc1nnc(C2CC2)s1)c1ccccn1 | – | 2.82 µM (active)
15 | CC(c1ccco1)N(C(=O)Nc1ccccc1)C1CCCCC1 (stereo not given) | 1.7% | –
16 | Cc1noc(/C=C/N(C)C)c1S(=O)(=O)N1CCCC(C(=O)Nc2cccc(F)c2)C1 (stereo not given) | 11.2% | –
17 | COc1ccc(C(=O)CSc2nnc(-c3ccco3)o2)cc1 | 0.989% | –
18 | CCOc1cc(/C=C(\C#N)C(=O)Nc2ccccc2C)ccc1OCc1cc(=O)n2nc(CC)sc2n1 | 12.3% | –
19 | COc1cccc(C(=O)Nc2ccc3oc(-c4ccc5ccccc5c4)nc3c2)c1 | 6.04% | –
20 | CCN(CC)c1cc(NC2CCCCC2)c2c3c(onc13)-c1ccccc1C2=O | -17.3% | –
21 | COc1ccc(/C=N/NC(=O)c2cccc(C(F)(F)F)c2)cc1 | 2.79% | –
22 | O=C1CC(c2nnc(Cc3ccc(Cl)cc3)o2)CN1c1ccccc1 (stereo not given) | 10.3% | –
23 | CCOc1ccc(-c2cc3nc(C4CCN(C(=O)OC(C)(C)C)CC4)c(C(=O)Nc4cccc(CC)c4)cn3n2)cc1 | 6.72% | –
24 | CC1=C(C(=O)OCC2CCCCC2)C(c2c(F)cccc2Cl)CC(=O)N1 (stereo not given) | -17.8% | –
25 | Cc1ccccc1NC(=O)Cn1c(=O)n(CCCCC(=O)NCc2ccccc2Cl)c(=O)c2ccccc21 | -3.56% | –
26 | COc1ccccc1CNc1ncnc2ccc(-c3c(C)noc3C)cc12 | – | 10 µM (active)
27 | COc1ccc(OC)c(NC(=O)C2CCN(S(=O)(=O)c3ccc(C)cc3)CC2)c1 | -5.72% | –

Row | SMILES | activity change, positive = activation | Potency
28 | CC(=O)Nc1ccc(NC(=O)C(C)OC(=O)c2ccccc2C(=O)c2ccc(Cl)c([N+](=O)[O-])c2)cc1 (stereo not given) | – | 25.1 µM (active)
29 | COc1ccc(N(CC(=O)NCCc2ccc(Cl)cc2)S(=O)(=O)c2c(C)nn(C)c2C)cc1 | -15.5% | –
30 | O=C(c1ccc(F)cc1)N1CCCC(c2nc(-c3cccs3)no2)C1 (stereo not given) | -20.6% | –
31 | COc1ccc(Cl)cc1-n1c(CCC(=O)O)ccc1-c1ccc(C)cc1 | -4.16% | –
32 | Cc1nc(SCC(=O)N2CCN(c3ccccc3)CC2)[nH]c(=O)c1C | 7.64% | –
33 | CN(c1ccc(C(=O)NCc2ccccn2)cc1)S(C)(=O)=O | 2.3% | –
34 | COC(=O)c1cc(NC(=O)CC2C(=O)NCCN2C(=O)c2ccc(F)cc2)cc(C(=O)OC)c1 (stereo not given) | – | 10 µM (active)
35 | COc1ccc(-c2csc(NC(=O)COC(=O)c3ccc(Br)o3)n2)cc1 | – | 0.794 µM (active)
36 | Cc1ccc2nc(COc3ccc(N(C)S(=O)(=O)c4ccccc4)cc3)cc(=O)n2c1 | -56.7% | –
37 | O=C(Nc1nc(-c2ccncc2)cs1)C1COc2ccccc2O1 (stereo not given) | 14.3% | –
38 | CC(C)Sc1oc(-c2cccs2)nc1S(=O)(=O)c1ccc(Cl)cc1 | 0.89% | –
39 | Cc1cc(C)c2nc(NC(=O)C3CCCO3)sc2c1 (stereo not given) | – | 12.6 µM (active)
40 | COc1ccc(CC(N)C(=O)NC2C(O)[C@H](n3cnc4c(N(C)C)ncnc43)O[C@@H]2CO)cc1 (stereo not given in full) | -70.3% | –
41 | Cc1occc1C(=O)Nc1cccc(Cn2cccn2)c1 | -12.3% | –
42 | CNc1nc(Nc2ccc(C)c(Cl)c2)nc(N)c1[N+](=O)[O-] | – | 11.2 µM (active)
43 | Cc1cc2nn(-c3ccc(Cl)cc3)nc2cc1NC(=O)C(C)C | -8.91% | –
44 | N#C/C(=C\c1cccc(F)c1)c1nc(-c2cc3c(ccc4ccccc43)oc2=O)cs1 | 8.31% | –
45 | CCOc1ccc(CNCCSc2nnnn2C)cc1 | -10.5% | –
46 | O=C(Cn1c(=O)n(Cc2ccccc2)c(=O)c2sc3ccccc3c21)Nc1ccccc1F | -17.9% | –
47 | COC(=O)c1sc(NC(=O)c2csc3c2CCCC3)nc1C | – | 2.51 µM (active)
48 | O=C(CCn1c(=O)c2sccc2n(Cc2ccc(F)cc2)c1=O)NCc1ccc2c(c1)OCO2 | 5.36% | –
49 | Cc1nn(CC(=O)N2CCN(c3cccc(C(F)(F)F)c3)CC2)c(=O)c2cc3sccc3n12 | -5.94% | –
50 | COc1ccccc1Nc1c2c(nc3ccc(NC(=O)/C=C/c4cc(OC)c(OC)c(OC)c4)cc13)CCCC2 | -99.9% | –
51 | Cc1cc(C)c(NC(=O)CCc2c(C)nc3c(c(C)nn3C(C)(C)C)c2C)c(C)c1 | 1.34% | –
52 | Cc1cc(C(=O)NCCCc2ccccc2)no1 | 24% | –
53 | COc1ccc(C(=O)Nc2ccc(CN3CCOCC3)cc2)cc1 | -18% | –
54 | O=C(CSc1nnc(-c2ccco2)n1Cc1ccccc1)NC(=O)NCc1ccco1 | -11% | –

Row | SMILES | activity change, positive = activation | Potency
55 | COc1ccc2c(c1OC)C(=O)OC2Nc1nc(-c2ccccc2)cs1 (stereo not given) | 26.9% | –
56 | COc1ccccc1CNC(=O)CCCn1c(=O)c2ccccc2n(CC(=O)Nc2ccc(C)cc2Cl)c1=O | 10% | –
57 | Cc1ccc(-c2cc(C(=O)NCc3cn(C)nc3C)c3cc(Br)ccc3n2)cc1 | 21.7% | –
58 | O=C(Nc1ccc2oc(-c3ccccc3F)nc2c1)c1ccco1 | – | 11.2 µM (active)
59 | Cc1cccc(CC(=O)N2CC(=O)Nc3ccc(F)cc3C2c2ccccc2)c1 (stereo not given) | -3.94% | –
60 | CCOc1ccc(-c2nonc2NC(=O)c2oc3ccc(CC)cc3c2C)cc1 | 16.2% | –
61 | COc1ccc(NC(=O)CNC(=O)Cn2ccc3ccccc3c2=O)c(OC)c1 | 14.1% | –
62 | Cc1ccc2nc(CC(=O)c3ccc4ccccc4c3)c(=O)[nH]c2c1 | -3.77% [at 9.22 µM] | –
63 | Cc1ccccc1Nc1nc(N)nc(CN2CCN(c3ccccn3)CC2)n1 | -2.5% | –
64 | Cn1c(NC(=O)c2ccc3c(c2)OCO3)cc(=O)n(C)c1=O | -6.43% | –
65 | CCOc1cccc(NC(=O)CSc2ncc(-c3ccc(Cl)cc3)[nH]2)c1 | -10.3% | –
66 | O=C(CSc1ccsc1[N+](=O)[O-])N1CCCCC1 | 4.74% | –
67 | COc1ccc(-c2csc(Nc3ccccn3)n2)cc1 | – | 2.24 µM (active)
68 | CC(=O)c1sc(N/N=C\c2ccc(C)cc2)nc1C | – | 10 µM (active)
69 | COc1ccccc1-c1cc2nc(C)c(CCC(=O)NC3CCCCC3)c(C)n2n1 | -6.73% | –
70 | O=C(CSc1nnc2ccccn12)c1ccccc1 | – | 12.6 µM (active)
71 | CC(C)[C@@H]1NC(=O)[C@H](Cc2ccccc2)NC(=O)[C@@H](CC(=O)O)NC(=O)CNC(=O)[C@H](CCCNC(=N)N)NC1=O | -22.6% | –
72 | C/C=C/c1ccc(OCCOc2ccc(C=O)cc2OC)c(OC)c1 | -11.4% | –
73 | COc1ccc(CN2C(=O)C(NC(=O)c3cccc(C)c3)(C(F)(F)F)N=C2c2ccccc2)cc1 (stereo not given) | -6.05% | –
74 | Cc1cc(NC(=O)Cn2nc(C(F)(F)F)c3c2CCCC3)no1 | – | 14.1 µM (active)
75 | CCNC(=O)CC1C(=O)N(c2ccc(F)cc2)C(=O)N1Cc1ccc(C)cc1 (stereo not given) | -20.3% | –
76 | CC1CCCN(c2ccc(C(=O)NCCc3ccccc3)cn2)C1 (stereo not given) | – | 11.2 µM (active)
77 | CCN(CC)CCNC(=O)c1cc2c(=O)oc3ccc(C)cc3c2s1 | -6.23% | –
78 | Cc1c(CNC2CCCCC2)c(C(=O)O)c(C)n1Cc1cccc(Cl)c1 | -1.29% | –
79 | O=C(Cn1c(-c2cncs2)nc2ccccc21)NC1CCCC1 | -7.74% | –
80 | COc1ccc(Cl)cc1C(=O)NCc1cn(C)nc1C | 1.02% | –
81 | COc1c2c(cc3occ(-c4ccc5c(c4)OCO5)c(=O)c13)OC(C)(C)C=C2 | – | 6.31 µM (active)

Row | SMILES | activity change, positive = activation | Potency
82 | O=C(CCc1ccccc1)Nc1cccc(-c2nnc(-c3ccco3)o2)c1 | – | 12.6 µM (active)
83 | Cc1c(C(=O)NCc2ccccc2Br)oc2ccc3c(c12)C(=O)CC(C)(C)O3 | 11.5% | –
84 | CCCn1c(=N)n(CC(O)COc2ccccc2OC)c2ccccc21 (stereo not given) | -15.6% | –
85 | Cc1cccc(CSc2ccc(-c3cccs3)nn2)c1 | – | 20 µM (active)
86 | Cc1c(NC(=O)Nc2ccc(F)c(Cl)c2)c(=O)n(-c2ccccc2)n1C | -4.12% | –
87 | Cc1ccc2oc(C(=O)Nc3ccc(S(=O)(=O)N4CCCCCC4)cc3)cc(=O)c2c1 | 5.39% | –
88 | COC(=O)c1ccc(CSc2ccccc2C)o1 | – | 8.91 µM (active)
89 | CCOc1ccc(NC(=O)CSc2c3c(nc4ccccc24)CCCC3)cc1 | -16.5% | –
90 | CCOc1cccc(C(=O)Nc2cccnc2)c1 | 7.59% | –
91 | O=C(NCc1ccccc1Cl)c1csc2c1CCCCC2 | 5.72% | –
92 | O=C(Nc1ccon1)c1sc2ccccc2c1Cl | – | 17.8 µM (active)
93 | Cc1ccc(-c2noc(CN3CCN(Cc4ccccc4)CC3)n2)cc1 | -89.9% | –
94 | COc1ccc(-c2nc3nc(C)cc(C)n3c2Nc2c(C)cccc2C)cc1 | 6.57% | –
95 | COc1ccccc1N1CCN(C(=O)c2cn(-c3ccccc3)nc2-c2cccnc2)CC1 | – | 22.4 µM (active)
96 | O=C1OC(C(=O)Nc2cccc(Br)c2)Cc2ccccc21 (stereo not given) | 0.983% | –
97 | O=C(Nc1ccccc1)c1ccc2nsnc2c1 | 14% | –
98 | COc1ccc2[nH]cc(CCNc3ncnc4ccc(-c5ccccc5CN(C)C)cc34)c2c1 | -14.1% | –
99 | Cc1c(-c2ccccc2)n[nH]c1C(=O)N=Nc1c(O)[nH]c2ccccc12 | – | 20 µM (active)
100 | Cc1ccc(N2CC(c3nnc(Cc4ccccc4Cl)o3)CC2=O)cc1 (stereo not given) | 9.41% | –
101 | CC(=O)c1ccc(NC(=S)NC(=O)CC(C)C)cc1 | – | 7.94 µM (active)
102 | COc1ccc(-c2nc(CCNC(=O)c3ccc(Br)o3)cs2)cc1 | -57.5% | –
103 | Cc1cccc(NC(=O)C2CCCN2S(=O)(=O)c2cccc3nsnc23)c1C (stereo not given) | -4.32% | –
104 | CCN(CC)S(=O)(=O)c1ccc(C(=O)N=c2sc3cccc(OC)c3n2C)cc1 | -4.59% | –
105 | COc1ccccc1Nc1cc(C(=O)NCCCN(C)C2CCCCC2)c2ccccc2n1 | -53.1% | –
